Screening results deposited in PubChem BioAssay by National Center for Advancing Translational Sciences (NCATS).
An excerpt weighted towards active compounds, which were near 2.8% of everything screened.
POLH inh: DNA polymerase eta (human) inhibition | recombinant Pol eta, fluorescent DNA replication assay | Potency, µM (titrated, usually from 114 µM), hits mostly inhibitors | Q9Y253 | 1.2% of 390,000 active
Target sequence (Q9Y253 whole entry, looked up): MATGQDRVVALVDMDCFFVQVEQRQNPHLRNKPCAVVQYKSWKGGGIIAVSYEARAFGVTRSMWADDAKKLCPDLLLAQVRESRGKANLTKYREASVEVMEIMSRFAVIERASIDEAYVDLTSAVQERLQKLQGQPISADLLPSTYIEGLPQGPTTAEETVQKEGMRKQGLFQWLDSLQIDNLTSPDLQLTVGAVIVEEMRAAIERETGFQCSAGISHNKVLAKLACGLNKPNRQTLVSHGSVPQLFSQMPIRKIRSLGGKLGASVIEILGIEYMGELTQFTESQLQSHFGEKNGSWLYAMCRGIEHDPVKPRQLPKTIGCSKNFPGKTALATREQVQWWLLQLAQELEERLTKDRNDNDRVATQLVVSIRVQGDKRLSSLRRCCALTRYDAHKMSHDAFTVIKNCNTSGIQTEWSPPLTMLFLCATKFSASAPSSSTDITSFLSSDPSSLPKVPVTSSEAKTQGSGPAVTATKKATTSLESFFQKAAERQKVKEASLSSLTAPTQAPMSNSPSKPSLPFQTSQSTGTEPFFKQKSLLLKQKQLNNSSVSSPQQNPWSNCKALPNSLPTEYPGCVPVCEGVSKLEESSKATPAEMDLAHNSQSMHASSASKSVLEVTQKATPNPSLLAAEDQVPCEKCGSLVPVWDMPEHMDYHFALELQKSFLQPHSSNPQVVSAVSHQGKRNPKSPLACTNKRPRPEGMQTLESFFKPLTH
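Pol eta at 10 nM preincubated with compounds 15 min at room temperature; reaction started with fluorescent substrate (50 nM final) and read kinetically at 0 and 10 min.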
PI5P4K alpha inh: blocks human PI5P4K alpha kinase activity. P48426. PI5P4Kalpha enzyme, ADP-Glo luminescence, 60 min; active compounds read low. max response, %. 1.2% of 330,000 active. AID 652105; active means max response of -50% or lower; inconclusive means between -30% and -50%; inactive means -30% or higher; further: value at the top dose of about 77 µM
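Enzyme plus substrate dispensed, test compounds pinned in, then ATP (5 microM final) added. After 60 min at RT, ADP-Glo reagent 1 for 45 min and reagent 2 for 30 min preceded luminescence imaging.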
POLB inh: DNA polymerase beta (human) inhibition | AID 485314 | P06746 | Potency, µM (series often up to 114 µM), hits mostly inhibitors | Pol beta primer extension/strand displacement, fluorescence kinetic | 1.3% of 340,000 active
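10 nM enzyme + cpd, 15 min RT; start with substrate 50 nM final; read 0 min and after 10 min RT. Corrected, normalized data; 4-parameter Hill curve fit.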
WRN helicase inh: inhibitors of human WRN helicase. Q14191. WRN helicase unwinding, fluorescent forked duplex, kinetic. Potency, µM (titrated, usually from 114 µM), most hits filed as inhibitors. 0.46% of 360,000 active. AID 651768; further: nearly all actives have a fitted effect of over 55% in size
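Kinetic red-fluorescence monitoring (525/598 nm) tracks WRN helicase activity after 100 nM fluorophore-quencher forked duplex and 2 mM ATP are added to 20 nM enzyme pretreated 15 min at room temperature with compound.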
POLK inh: inhibitors of human DNA polymerase kappa. Q9UBT6. Potency, µM (highest dose often 107 µM), usual class: inhibitors. purified Pol kappa, fluorescent DNA synthesis assay, 10 min. 0.53% of 400,000 active
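First, compounds were pin-transferred onto 10 nM Pol kappa. After 15 min at room temperature, substrate was added to 50 nM final. Fluorescence was then measured kinetically at 0 and 10 min.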
Pol iota inh: blocks human DNA polymerase iota activity. Pol iota fluorescent replication assay, 10 min. Potency, µM (titrated, usually from 115 µM), most hits filed as inhibitors. 1% of 390,000 active. AID 588590
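Fluorescent replication assay read twice, at 0 min and 10 min after adding 50 nM (final) substrate. Enzyme (10 nM) and compounds were first incubated 15 min at room temperature; enzyme-free buffer wells were negative controls.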
Hits are given with their value; 0 = inactive; ? = inconclusive; - = no result given; ! = a repeat was not active; [ ] = remark or other dose. Unless noted, the call rests on the fitted dose curve; in most records, active means well fitted curve in the direction sought with a large enough effect; inconclusive means small, poorly fitted or top-dose-only effect, or another doubt; inactive means no such curve, though single readings can be large; an effect the other way counts as inactive or inconclusive.

SMILES | POLH inh | PI5P4K alpha inh | POLB inh | WRN helicase inh | POLK inh | Pol iota inh
O=C(O)c1ccc2c(=O)n3c(nc2c1)/C(=C/c1cccc(Cl)c1Cl)CCCC3 | 0 | -73 | 0 | 0 | 0 | 0
COc1ccc(CNC(=O)CN(c2ccccc2OC)S(=O)(=O)c2ccc(C)cc2)cc1 | 0 | - | 0 | - | 0 | 0
CC(C)(C)N1C(=O)Cc2c1nc(N)c1c(N)nc(N3CCCCC3CO)c(C#N)c21 (stereo not drawn) | ? | -58 | 0 | ? | 0 | 20µM
O=C(c1ccc2nc(-c3ccco3)c(-c3ccco3)nc2c1)N1CCN(c2ccccc2)CC1 | 0 | - | 11.2µM | 0 | 0 | ?
COc1ccc(CCNC(=O)CCS(=O)(=O)c2cc3c(cc2Cl)NC(=O)CO3)cc1OC | 0 | - | 0 | - | 0 | 0
Nc1[nH]c(N=NC(=O)c2ccccc2)c2ccccc12 | 0 | 0 | 0 | 0 | 0 | ?
Cc1ccc(C)c(NC(=O)CN(CCc2ccccc2)S(=O)(=O)c2ccccc2)c1 | 0 | - | 0 | - | 0 | 79µM
CN(C)S(=O)(=O)c1ccc(NC(=O)Cc2ccc(S(=O)(=O)N3CCOCC3)s2)cc1 | 56µM | ? | ? | 0[11.6 µM] | ? | ?
O=C1S/C(=C\c2ccc(O)c([N+](=O)[O-])c2)C(=O)N1Cc1cccc([N+](=O)[O-])c1 | ? | -78 | 32µM | 0[11.6 µM] | ? | ?
CC1(c2ccc3c(c2)OCCO3)NC(=O)N(CC(=O)Nc2ccccc2F)C1=O (stereo not drawn) | 0 | 0 | - | 0 | 0 | 0
Cn1nnnc1SCCNCc1ccc(OCc2ccccc2Cl)cc1 | 0 | - | 0 | - | 0 | 0
COc1ccc(Cn2c(-c3ccco3)nc3c(c(=O)c4ccccc4n3C)c2=O)cc1 | 0 | 0 | ? | 0[11.6 µM] | 0 | 0
CC(=O)Nc1ccc(S(=O)(=O)O)c2cc(S(=O)(=O)O)c(N=Nc3ccc(N=Nc4ccc(S(=O)(=O)O)cc4)c4ccc(S(=O)(=O)O)cc34)c(O)c12 | - | - | - | - | 1.4µM | 3.2µM
CCOC(=O)c1ccc(NC(=O)CSc2ccc3ccccc3n2)cc1 | 0 | - | 0 | - | 0 | ?
O=C(O)Cc1ccc(NC(=O)C2CC=CCC2C(=O)O)cc1 (stereo not drawn) | - | - | 22µM | - | - | -
CCCNC1=C(N(C(C)=O)c2cccc(F)c2)C(=O)c2ccccc2C1=O | 0 | 0 | 0 | 0 | 0 | 79µM
O=C(COC(=O)c1cc(-c2ccccc2Cl)nc2ccccc12)Nc1ncc(C(F)(F)F)cc1Cl | ? | 0 | 32µM | 0 | ? | ?
CC(C)Oc1ccc(F)cc1-c1cc(C(=O)N2CCc3ccccc3C2)[nH]n1 | - | 0 | - | 0 | - | -
COc1cc(/C=N/NS(=O)(=O)c2ccc(C)c([N+](=O)[O-])c2)cc([N+](=O)[O-])c1O | 0 | ? | 0 | 0 | 0 | 0
COc1ccc(C(=O)CC(c2ccccc2)C2C(=O)CCCC2=O)cc1 (stereo not drawn) | 79µM | - | 0 | 0[11.6 µM] | 0 | ?
Cc1ccc(CNC(=O)c2ccc3c(c2)nc(C)n3-c2cccc(F)c2)cc1 | 0 | - | 0 | - | 0 | 0
COCc1c(C(=O)OCC(=O)c2ccc[nH]2)oc2ccccc12 | 0 | 0 | - | 0 | 0 | 0
O=C(COc1ccccc1C(=O)Nc1ccccc1)Nc1ccccc1F | - | - | - | - | 0 | ?
O=C(NCCc1ccccc1Cl)c1ccc(Cn2c(=O)c3cccn3c3cccnc32)cc1 | ? | - | 14µM | - | 0 | ?
Cc1ccc(Cl)cc1Nc1nc2ccccc2c2nncn12 | 0 | - | ? | - | 0 | 0
SMILES | POLH inh | PI5P4K alpha inh | POLB inh | WRN helicase inh | POLK inh | Pol iota inh
Cc1c(CCC(=O)O)c(=O)oc2cc(OCc3cccc(F)c3)ccc12 | 0 | 0 | 0 | 0 | 0 | 0
CCCN(CC(=O)Nc1ccccc1C)C(=O)Cc1c(C)nc2ccccc2c1C | ? | ? | - | 0[11.6 µM] | 0 | 79µM
Nc1[nH]c(N=NC(=O)c2ccc(Cl)cc2)c2ccccc12 | 0 | 0 | 79µM | 0 | 0 | 0
Cc1cc(C)c2oc(C(=O)Nc3ccc(S(=O)(=O)Nc4nccs4)cc3)cc(=O)c2c1 | ? | 0 | ? | 0[11.6 µM] | ? | 79µM
C=C1C(=O)OC2C1CCC(C)=C1C(=O)C3OC3(C)C12 (stereo not drawn) | 89µM | 0 | - | 0 | 0 | ?
O=C(COC(=O)C1CCC1)Nc1ncc(Cl)cc1Cl | 0 | 0 | - | 0 | 0 | ?
O=C(O)CN=C(Nc1cc(Cl)cc(Cl)c1)NC(c1ccccc1)c1ccccc1 | - | 0 | - | 0 | - | -
O=C(COc1c(Cl)cccc1Cl)NN1C(=O)CSC1=S | 0 | 0 | 0 | 0[11.6 µM] | 0 | 17.8µM
COc1ccc(-c2csc(Nc3ccc(S(=O)(=O)Nc4cc(OC)nc(OC)n4)cc3)n2)cc1 | 89µM | 0 | 0 | 0 | 0 | 0
CS(=O)(=O)c1ccccc1C(=O)Nc1ccc(-c2nc3ccccc3[nH]2)cc1 | 0 | 0 | 0 | 0 | 0 | 0
CC(C)n1c(SCC(=O)N2c3ccccc3Sc3ccccc32)nc2c1c(=O)n(C)c(=O)n2C | 0 | - | 0 | 0 | 0 | 0
C[C@@H]1NC(=O)[C@H](CCC(N)=O)NC(=O)c2cc([N+](=O)[O-])cc(I)c2NCC[C@@H](C(N)=O)NC1=O | 0 | 0 | 0 | 0 | 0 | 0
CN1CCN(c2ccnc(N(C)CCCCCCN)n2)CC1 | - | - | - | - | 0 | 0
O=C(CCCn1c(=S)[nH]c2cc3c(cc2c1=O)OCO3)NCc1ccccc1Cl | 0 | 0 | 0 | 0 | 0 | 0
N#Cc1c(-c2ccco2)c2c([nH]c1=S)CCCC2 | ? | -78 | 28µM | ? | 0 | 13µM
CNC(CC(=O)c1ccc([N+](=O)[O-])cc1)C(Cl)(Cl)Cl (stereo not drawn) | 0 | 0 | 0 | 45µM | 0 | 0
COc1ccc(-c2coc3cc(O)ccc3c2=O)c(O)c1O | - | - | - | - | 1.8µM | -
[O-][n+]1cccc2c(Br)cc(Br)c(O)c21 | 0 | 0 | 0 | 0 | 0 | 0
COC(=O)CNC(=O)C1Nc2ccccc2C2C=CCC12 (stereo not drawn) | ? | ? | - | 0 | 0 | ?
Cc1cccc(C)c1NC(=O)Cn1nnc(C(=O)NCc2ccc(F)cc2)c1N | 0 | - | 0 | - | 0 | 0
COc1cc(NC(=O)CSc2nnc3c(n2)[nH]c2ccc(S(=O)(=O)NC(C)C)cc23)cc(OC)c1OC | 18µM | ? | ? | 0[11.6 µM] | ? | 45µM
Cc1ccc(CNC(=O)Cc2ccc(NC(=O)N3CCSc4ncccc43)cc2)cc1 | 0 | - | 0 | - | 0 | 0
C=CCN1C(=O)/C(=C/c2ccc(O)c(OC)c2)S/C1=N/c1nccs1 | 0 | 0 | 0 | 0 | 0 | 0
O=C(NCCN1C(=O)S/C(=C\c2cccnc2)C1=O)C1=NN(c2ccccc2)C(=O)CC1 | 0 | -67 | 0 | ? | 0 | ?
CCOC(=O)C1=C(COC(=O)COc2ccccc2OCC)NC(=O)NC1C (stereo not drawn) | 0 | 0 | - | 0 | 0 | 0
SMILES | POLH inh | PI5P4K alpha inh | POLB inh | WRN helicase inh | POLK inh | Pol iota inh
CN(CC(=O)NCCC1=CCCCC1)S(=O)(=O)c1ccc2c(c1)c(=O)n(C)c(=O)n2C | 0 | 0 | 0 | 0 | 0 | 79µM
CCCOc1ccc(/C=C2\SC(N)=NC2=O)cc1OC | 0 | 0 | 56µM | 0 | 0 | ?
S=c1[nH]nc(-c2ccccn2)n1/N=C/c1ccc(-c2ccccc2Cl)o1 | 0 | 0 | 22.4µM | 0 | 0 | 0
CC(=O)Nc1cccc(-n2cc3c(c2-c2ccccc2Cl)c(=O)n(C)c(=O)n3C)c1 | 0 | - | 0 | - | 89.1µM | ?
Cc1ccc2nc3c(cc2c1)c(C)nn3-c1ccccc1 | 0 | 0 | 0 | 0 | 0 | 0
Cc1c(Cn2cnc3c(cnn3C(C)(C)C)c2=O)cccc1C(F)(F)F | - | - | - | - | 0 | 0
Cc1cccc(C)c1NC(=O)Cn1nc(C)c2sc3ccccc3c2c1=O | 0 | - | 0 | - | 0 | 0
